In PubChem BioAssay (NCI):
The panel holds about 79,000 compounds, 15% with a hit somewhere; the sample as a whole holds those more often. A number with no mark means an inactive call. Cut-off read from the data, not from the text of the source: active = growth inhibition above about 70%; inactive = the rest.

test: NCI Yeast Anticancer Drug Screen. Data for the sgs1 mgt1 strain (AID 161);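 note: 0% = growth of cultures given vehicle only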; conditions: S. cerevisiae sgs1 mgt1 strain, at 50.0 µM, active compounds read high
Procedure, shortened: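 Genetically altered yeast, compound exposure, growth inhibition relative to vehicle.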

Compound	growth inhibition [%]
CCOC(=O)C(=CNc1cc(C(F)(F)F)ccc1N1CCOCC1)C(=O)OCC	-9.5
COCC(=O)c1ccc(C#N)cc1	-7.25
CC(=O)Nc1ccc(O)c([N+](=O)[O-])c1	3.3
CC1(C)C2CC3C(=CCCC3C(=O)O)C1C2 (stereo not given)	-8.55
COc1cc(C(C#N)NNC(=O)c2ccccc2O)ccc1O (stereo not given)	44.7
O=C(On1nnc2ccccc2c1=O)c1ccccc1	22.8
c1ccc(-c2n[nH]c3c2CCCc2ccccc2-3)cc1	7.35
O=C1NC(=O)c2c(Br)c(Br)c(Br)c(Br)c21	2.35
CCOC(=O)/C(F)=C/c1cccc([N+](=O)[O-])c1	-5.35
Nc1cc(Cl)cc2[nH]c(=O)c3cc(Cl)ccc3c12	13.6
O=C1N=C2SCCCN2C1(c1ccccc1)c1ccccc1	-3.4
COC(=O)Nc1nc2ccc(C3c4c(n[nH]c4C)CC(C)(O)C3C(C)=O)cc2[nH]1 (stereo not given)	-7.3
O/N=C1\c2ccccc2-c2cccc(I)c21	7.8
O=C1C(c2ccccc2)=C(c2ccccc2)C(c2ccc(Sc3ccc(C4=C(c5ccccc5)C(=O)C(c5ccccc5)=C4c4ccccc4)cc3)cc2)=C1c1ccccc1	30.6
O=C(O)/C=C/C=C/c1ccc(Cl)cc1	4.3
CSc1ccccc1C(C)(C)O	3.35
CCCNc1ccc2c(c1)C(=O)c1ccccc1-2	-0.15
C/C=C/C1OCC(C)(C)CO1	-12.9
NC(=O)N=P(c1ccccc1)(c1ccccc1)c1ccccc1	-6
COCCNC(c1ccccc1)C(O)c1ccccc1 (stereo not given)	-5.15

Compound	growth inhibition [%]
CCOC(=O)N1C(=O)c2ccccc2C1=O	-16.8
COc1ccc(/C=C2\N=C(c3ccccc3)OC2=O)c(Br)c1OC(C)=O	-12.7
CCCCCCCCCCCCCCC(CCCCCCCCCCCCCC)c1ccccc1	11.6
Clc1ccc2nc[nH]c2c1	4.5
[N-]=[N+]=CC(=O)C1OC1c1ccc(Br)cc1 (stereo not given)	22.9
O=C1NC2CCC(NC(=O)N1c1ccccc1)C1=C2C1	-5.7
C=CS(=O)(=O)c1ccc(NC(=O)Nc2ccc(Cl)cc2)cc1	-8.8
O=c1c2ccccc2n2nnc3ccc(NCCNCCO)c1c32	-0.7
CCCCOC(=O)c1ccc(OC(=O)Nc2cccc(Cl)c2)cc1	6.15
CC(=O)OCC1OC(n2c(Br)nc3c(N)ncnc32)C(O)C1O (stereo not given)	-16.4
CC(=O)OC1/C=C(/C)CCC2OC2(C)CC2OC(=O)C3(CC3)C12 (stereo not given)	-2
NC(c1ccccc1)(c1ccccc1)c1ccccc1	43.9
Cc1cc(C(C)(C)C)nc(C(C)(C)C)c1	15.2
COc1ccc(N2C(=O)C3c4[nH]c5cccc(C)c5c4C4CCC(C(C)(C)C)CC4C3C2=O)cc1 (stereo not given)	-5.75
CCC(C)C(C(=O)OCCC[N+]1(C)CCCCC1)c1ccccc1 (stereo not given)	18.2
COC(=O)[C@H]1C=C[C@H](OC2OC(COC(C)=O)C(OC(C)=O)C(OC(C)=O)C2OC(C)=O)n2c(=O)n(-c3ccccc3)c(=O)n21 (stereo not given in full)	-1.25
Cc1ccc(N2C(=O)CS/C2=C(\C#N)c2nc3ccccc3[nH]2)cc1	-66.1
NC(=O)c1ccc[n+](CC(=O)Nc2ccccc2)c1	6.45
COc1ccc2c(-c3cc4ccccc4o3)cc(=O)oc2c1	-21.3
CN(C)CCCNC(=O)N/N=C\c1cccc2ccccc12	-17.4
